Measured values: PubChem BioAssay AID588382 (National Center for Advancing Translational Sciences (NCATS), 2011)
The whole screen tested about 1,300 compounds, of which about 150 (12%) were called active. Inconclusive results (about 30%) are left out. Only a selection was taken, and actives are over-represented in it overall. A number with no mark means an inactive call. Calls follow the shape of the dose curve; as a rule, active = well fitted cell-killing curve with a large enough effect; inconclusive = small, poorly fitted or top-dose-only effect, or effect the other way; inactive = flat fitted curve, though single readings scatter.

experiment: qHTS of small molecules that selectively kill Giardia lamblia: Hit Validation in HepG2 cytotox; conditions: cell viability; Potency: HepG2 cytotoxicity; series mostly up to 38.3 µM; activity change, negative = cytotoxicity: at the top concentration;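 also: compound exposure lasted overnight at 37 deg C; nearly all actives have a fitted effect of over 55% in size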
Method in brief: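 HepG2 cells seeded and incubated overnight at 37 deg C, then 23 nL compound added by pintool and incubated overnight at 37 deg C. Viability read as ATP luminescence with ATPLite after 15 min at room temperature.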
% is scaled to controls: 0 for no effect and ±100 for the full control effect; potency is read from the fitted curve at half-maximal effect.

Structure (SMILES) | activity change, negative = cytotoxicity [%] | Potency
CCC(=O)N1CCN(c2ccc(NC(=O)c3ccc([N+](=O)[O-])o3)cc2Cl)CC1 |  | 3.69 µM (active)
Cc1ccc(CNC(=O)c2ccc([N+](=O)[O-])o2)cc1 | -2.51 | 
NS(=O)(=O)c1ccc(Nc2ncccc2[N+](=O)[O-])cc1 | 7.7 | 
NC(=O)CCn1c(C(=O)c2cccc([N+](=O)[O-])c2)c2ccccc2[n+]1[O-] | 7.08 | 
Cc1ccc(S(=O)(=O)CC(=O)Nc2ncc([N+](=O)[O-])s2)cc1 | 1.79 | 
Cc1cnc([N+](=O)[O-])n1CCOC(=O)NC(=O)c1c(F)cccc1F | 5.53 | 
O=C(N/N=C/c1ccc([N+](=O)[O-])o1)c1cn2ccc3ccccc3c2n1 | -5.23 | 
CNN/C(N=Cc1ccc([N+](=O)[O-])s1)=N\S(=O)(=O)c1cc(C)c(Cl)cc1SCc1ccccc1 | -14.4 | 
O=C(/C=C/c1cccnc1)/C=C/c1cccnc1 |  | 3.69 µM (active)
CCN(CC)CCCC(C)Nc1cc(/C=C/c2ccccc2Cl)nc2cc(Cl)ccc12 (stereo not drawn) |  | 2.07 µM (active)
O=[N+]([O-])c1ccc(CN2CCN(c3ccc(Cl)cc3)CC2)o1 | 2.99 | 
Cc1ccc(S(=O)(=O)N2[C@@H](c3ccc(F)cc3)C(C(=O)O)=CC[C@H]2c2cccc(C)c2)cc1 | 7.11 | 
COc1ccc(-c2cc3ccccc3oc2=O)cc1NC(=O)c1ccc([N+](=O)[O-])o1 | -15.1 | 
O=[N+]([O-])c1ccc(CN2CCN(c3ccc(F)cc3)CC2)o1 | 16.3 | 
NC(=O)c1c(NC(=O)c2ccc([N+](=O)[O-])o2)sc2c1CCCC2 |  | 11.7 µM (active)
CC(=O)Oc1ccc2c(=O)c(Oc3ccccc3[N+](=O)[O-])coc2c1 | 7.74 | 
O=C(NN1C(=O)c2ccccc2NC1c1ccc([N+](=O)[O-])o1)c1ccc([N+](=O)[O-])cc1 (stereo not drawn) | -15.4 | 
Cn1nc(-c2ccc(F)cc2)nc2c(=O)n(C)c(=O)nc1-2 |  | 2.61 µM (active)
CC(=O)CSc1ccc(-c2nc3ccccc3[nH]2)cn1 |  | 14.7 µM (active)
N/C(=N\OC(=O)c1ccc(Cl)cc1[N+](=O)[O-])c1ccccn1 | -18.8 | 
COc1cc(/C=C2\SC(=O)N(Cc3ccc(F)cc3)C2=O)cc([N+](=O)[O-])c1O | -2.93 | 
O=[N+]([O-])c1[nH]cnc1/C=C/c1ccccc1 | -0.0224 | 
COCCNC(=O)/C(C#N)=C/c1ccc(O)c([N+](=O)[O-])c1 | 9.93 | 
O=C(Nc1nnc(C23CC4CC(CC(C4)C2)C3)s1)c1ccco1 | -19.1 | 

Structure (SMILES) | activity change, negative = cytotoxicity [%] | Potency
O=C(Cc1c(F)cccc1Cl)Nc1ncc([N+](=O)[O-])s1 | -17.9 | 
CC1CCN(c2ccc(-c3ccc(NC(=O)C(F)(F)F)cc3)nn2)CC1 |  | 4.14 µM (active)
O=[N+]([O-])c1ccc(/C=C/c2ccnc3ccccc23)c([N+](=O)[O-])c1 | 23.8 | 
CCCCC12CN3CC(C)(CN(C1)C3c1ccc([N+](=O)[O-])o1)C2=O (stereo not drawn) | -4.07 | 
O=C(COC(=O)c1ccccc1)Nc1ncc([N+](=O)[O-])s1 | 16.8 | 
Cc1cc([N+](=O)[O-])nn1Cc1ccc(F)cc1 | -0.393 | 
O=C(Nc1ccc(N2CCCCC2)cc1)c1ccc([N+](=O)[O-])o1 |  | 13.1 µM (active)
N#C/C(=C(/O)c1ccc([N+](=O)[O-])o1)c1nc2ccccc2[nH]1 |  | 3.69 µM (active)
O=[N+]([O-])c1cccc(-n2nnnc2CNCc2ccccc2)c1 | 4.65 | 
Cc1ccc(C(=O)NC(=O)OCCn2c(C)cnc2[N+](=O)[O-])cc1 | -9.61 | 
Cc1ncc([N+](=O)[O-])n1CCOC(=O)c1ccccc1 | 12.9 | 
O=[N+]([O-])c1nn(-c2ccc3c(c2)OCCO3)n(O)c1=NC1CCN(Cc2ccccc2)CC1 | -1.51 | 
O=[n+]1c2c(n([O-])c3cc(Cl)ccc31)CCCC2 | 5.34 | 
CCN(CC)S(=O)(=O)c1cccc(N=Nc2c(O)c3ccccc3oc2=O)c1 | 3.89 | 
CCN(c1ccccc1)S(=O)(=O)c1cccc(C(=O)OCc2nc3sc(C)c(C)c3c(=O)[nH]2)c1 | 14.1 | 
Cc1ccc(C2=NCCn3c2c2ccc(C(F)(F)F)cc2[n+]3[O-])cc1 | 0.0948 | 
Cc1cc(Nc2ccccc2)c2c([N+](=O)[O-])cc(C)c(C)c2n1 | 9.04 | 
O=C(Nc1nnc(SCC(=O)N2CCOCC2)s1)c1ccccc1 |  | 2.33 µM (active)
Cc1c(Cl)cccc1N=c1c([N+](=O)[O-])nn(-c2ccccc2)n1O | 11.6 | 
Nc1c(Cl)cc(C2=NCCn3c2c2ccccc2[n+]3[O-])cc1Cl | 0.209 | 
CCOC(=O)Cc1csc(SCC(=O)NC2CCCCC2)n1 | 11.9 | 
COC(=O)c1ccc2cc(OC)cc([N+](=O)[O-])c2n1 | 11.5 | 
COc1ccc(-n2nc([N+](=O)[O-])c(=NCCC3=CCCCC3)n2O)cc1 | 1.4 | 
CCCn1c(NC(=O)c2ccc([N+](=O)[O-])o2)nc2ccccc21 | -29.1 | 
